D2 PAM-1 – positively modulates the human D2 dopamine receptor allosterically. P14416. HEK293 T-REx D2, calcium flux, EC20 dopamine potentiation. potentiation, % at 10 µM. actives 0.34% (n = 340,000). AID 485347;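 active = potentiation over 3 SD above the plate norm, cut at about 30% in these data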; also: 0% is about no effect
Target sequence (P14416 whole entry, looked up): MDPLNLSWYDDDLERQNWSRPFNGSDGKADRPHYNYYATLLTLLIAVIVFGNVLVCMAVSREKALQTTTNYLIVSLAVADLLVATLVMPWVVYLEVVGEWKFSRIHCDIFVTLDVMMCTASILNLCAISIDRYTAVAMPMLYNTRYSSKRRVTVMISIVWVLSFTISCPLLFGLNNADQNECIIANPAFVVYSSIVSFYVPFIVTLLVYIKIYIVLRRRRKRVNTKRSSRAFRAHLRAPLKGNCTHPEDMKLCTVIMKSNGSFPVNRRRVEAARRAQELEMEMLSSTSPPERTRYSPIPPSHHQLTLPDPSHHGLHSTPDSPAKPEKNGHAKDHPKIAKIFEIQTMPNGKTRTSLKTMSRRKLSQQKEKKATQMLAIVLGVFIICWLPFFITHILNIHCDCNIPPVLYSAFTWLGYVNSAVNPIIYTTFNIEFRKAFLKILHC
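Tetracycline-induced HEK293 T-REx cells force-coupled to calcium signalling expressed D2; compounds were pin-added after a 10 s baseline, read kinetically 180 s, then an EC20 dopamine challenge followed with a further 180 s calcium read.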
D2 ag-1 – agonists of human D2 dopamine receptor | P14416 | HEK293 T-REx D2 cells, calcium flux agonist mode | activation, % at 2 µM | actives 0.53% (n = 340,000);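 active = activation over 3 SD above normal in the single-dose calcium agonist read, cut at about 30% in these data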; also: 0% is about no effect
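Agonism scored from kinetic calcium signal (1 read/sec, 180 s) following compound pin transfer, after a 10 s baseline. Cells: HEK293 Trex line expressing inducible D2 receptor coupled to calcium, dye-loaded after overnight culture at 30 C.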
D2 antagonist – D2 dopamine receptor (human) antagonism; actives 2% (n = 340,000); P14416; HEK293 TREx D2 cells, calcium flux, dopamine EC80; inhibition, % at 10 µM; in the data active = inhibition above about 30%; inactive = below that, where a call was filed; also: 0% is about no effect
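Measurement of antagonist activity uses fluorescent calcium dye in inducible HEK293 T-REx D2 cells: 10 s baseline, compound addition with 180 s read, EC80 dopamine addition with a further 180 s read.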
D2 ag-2 – agonists of human D2 dopamine receptor (beta-arrestin); DiscoveRx PathHunter D2 beta-arrestin, luminescence, 90 min; 100% = 57 uM dopamine signal; activation, % (no concentration beside the values); actives 0.084% (n = 360,000); AID 624465; in the data active = activation above about 40%; inconclusive = between about 15% and that limit
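DiscoveRx PathHunter D2 beta-arrestin cells (2,100/well) attached overnight, then compound-stimulated 90 min at 37 C in HBSS/10 mM HEPES/0.1% Tween-20 buffer; beta-galactosidase complementation read by luminescence after 1 h at ambient temperature. Dopamine 57 uM final (EC100) as control.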
D2 PAM-2 – potentiates the human D2 dopamine receptor allosterically | P14416 | DiscoveRx D2 beta-arrestin cells, luminescence, 90 min; 100% = 57 uM dopamine signal | potentiation, % (concentration not given with the values) | actives 0.23% (n = 360,000) | AID 624464; in the data active = potentiation above about 50%; inconclusive = mostly about 30% to 49%
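PathHunter beta-arrestin assay in DiscoveRx D2 cells. Compounds were added with an EC20 of dopamine (50 nM final) for 90 min at 37 deg C. Luminescence was read 1 h after detection reagent, with 57 uM dopamine as the EC100 control.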
The depositor's hits bear a star; u = inconclusive; x = no result given. This is a sample that favours compounds with a hit; in the whole collection about 2.4% have one here.

SMILES	D2 PAM-1	D2 ag-1	D2 antagonist	D2 ag-2	D2 PAM-2
CCCCn1c(N)c(N(Cc2ccccc2OC)C(=O)c2ccc([N+](=O)[O-])s2)c(=O)[nH]c1=O	-1	0	-23	u	50*
COCCCn1c(=O)c2sccc2n(Cc2cccc(F)c2)c1=O	-7	-2	-19	-3	-2
COc1ccc(N2CCN(c3ccc(-c4nc(-c5ccccc5C)no4)cc3[N+](=O)[O-])CC2)cc1	10	x	x	x	x
CC1c2ccccc2SC(CCCN(C)C)c2ccccc21 (stereo unspecified)	-27	6	50*	-2	-39
CCOc1cccc(CN2CCCC(N3CCc4ccccc4C3)C2)c1O (stereo unspecified)	12	-1	-19	-6	-24
CC(Oc1ccccc1)C(=O)NC1CCN(Cc2ccccc2)CC1 (stereo unspecified)	-28	0	42*	-3	-20
CCCOc1ccccc1C(=O)N(Cc1cccc(Br)c1)C1CCS(=O)(=O)C1 (stereo unspecified)	1	1	47*	2	3
Cc1ccc(NC(=O)C2CCN(S(=O)(=O)c3cccc4nonc34)CC2)cc1	-6	x	x	5	2
COc1ccc(SC[C@H](Cc2ccccc2)N2CC[C@@H](O)CCC2=O)cc1	-7	0	-1	-1	-6
OC(CN1CCOCC1)CN1CCOCC1	11	1	12	-2	-9
O=C(NCc1ccc(F)cc1)c1ccc2c(=O)n3c(nc2c1)CCCCC3	-1	-1	-4	-1	0
Cn1nc(C(=O)Nc2ccc(Br)cc2)cc1C(=O)Nc1ccc(Br)cc1	4	0	38*	-5	-12
CCOc1cc(CN2CCCCCC2)ccc1OC	-12	0	7	-7	-5
O=C(COC(=O)c1ccccc1-c1nc2ccccc2s1)NC1CCS(=O)(=O)C1 (stereo unspecified)	-3	0	32*	1	-15
O=C(COC(=O)CCNS(=O)(=O)c1ccccc1)NC(=O)Cc1ccccc1	-10	0	37*	5	0
CCN(C(=O)c1cnc(N2CCN(c3ncccn3)CC2)c2ccccc12)c1cccc(Cl)c1	25	1	46*	-3	-14
CCOc1cc(-c2c(C)c(C)nc(N)c2C#N)ccc1O	-23	13	8	u	9
O=C(CCc1ccccc1)Nc1ccnn1C1CCN(C/C=C/c2ccccc2)CC1	2	7	-16	-1	-47
S=C(NCC1CCCO1)N1CCN(c2nc(-c3ccccc3)cs2)CC1 (stereo unspecified)	-20	1	67*	1	-16
Cc1ccc(C(=O)NC2CCCCC2)cc1	-12	0	62*	1	-11
CC(C)(C)C(=O)NC(=S)NNC(=O)C(c1ccccc1)c1ccccc1	-11	99*	75*	-16	-21
COc1cccc(NC(=O)C(=O)NCC(c2ccc3c(c2)OCO3)N2CCOCC2)c1 (stereo unspecified)	x	1	x	x	x
COc1ccc(CC(=O)Nc2sc3c(c2C(N)=O)CCCC3)cc1OC	2	0	3	6	5
O=C(CSCc1cccc(Br)c1)N/N=C/c1ccc2c(c1)OCO2	0	0	33*	-4	-7
CCOC(=O)N1CCC(NC(=O)c2cnn(-c3ccc(F)cc3)c2-n2cccc2)CC1	3	-1	x	x	x
SMILES	D2 PAM-1	D2 ag-1	D2 antagonist	D2 ag-2	D2 PAM-2
Cc1ccc(/C=C/c2onc(C)c2S(=O)(=O)N2CCC(C(=O)N3CCC(N(C)C(C)C)CC3)CC2)cc1	-4	1	x	x	x
CC(NCc1ccc2c(c1)OCO2)C(=O)N1CCc2ccccc21 (stereo unspecified)	-27	-1	44*	-7	-40
Cc1ccc(C(=O)Oc2oc(-c3ccccc3)nc2C=Nc2ccc(N(C)C)cc2)cc1	39*	-2	-8	-1	-18
CCCCN1C(=O)/C(=C/C=C2\Oc3ccccc3N2CC)SC1=S	-5	61*	-7	2	-8
CNc1nc(C)nc(N/N=C/c2ccccc2)n1	-2	12	42*	10	-5
COc1ccc(CCNC(=O)NC2CCCCC2)cc1	5	0	31*	-1	1

Bioassay records as filed in PubChem BioAssay.
